“And” between values parts separate entries of the source, which are not always exact repeats. Equal entries are not always repeated. Records with an inconclusive call do not appear. The source made the active and inactive calls. Unless noted, calls come from the whole dose curve; as a rule, active = well fitted curve in the direction sought with a large enough effect; inconclusive = small, poorly fitted or top-dose-only effect, or another doubt; inactive = no such curve, though single readings can be large; an effect the other way counts as inactive or inconclusive.
Key:
[1] = Stat Signaling Pathway (AID 446; active = well fitted curve in either direction with a large enough effect, not every such curve was filed as active;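 note: ME-180 cervical cancer cells given 40 pM IL-6 alongside compound; SIE-controlled beta-lactamase reporter measured as 460/530 nm FRET emission ratio; % is set by controls: 0 for no effect and ±100 for the full control effect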); conditions: ME-180 SIE beta-lactamase reporter, IL-6 stimulated, 5 h; series mostly up to 17.2 µM
Outline: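 ME-180 cells carrying a SIE-driven beta-lactamase reporter are stimulated with 40 pM IL-6 for 5 h at 37C in the presence of compound. The 460/530 nm FRET substrate ratio is read after 2.5 h at RT. Data are normalised to 300 pM IL-6 and to 125 nM JAK inhibitor controls.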

[2] = target: Glucocorticoid receptor (Homo sapiens) (UniProt P04150); experiment: GR-GFP Redistribution (AID 450;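 active = compounds whose dose series gives a full or clear partial fitted curve of increased nuclear translocation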; note: potency is the fitted concentration of half-maximal effect); conditions: U2OS GR-GFP nuclear translocation, laser cytometry, 2 h
[3] = target: Glucocorticoid receptor (Homo sapiens) (UniProt P04150); experiment: GR-EFC Redistribution (AID 451; calls by dose curve; note: potency is the fitted concentration of half-maximal effect); conditions: CHO-K1 GR-EFC translocation, beta-gal luminescence, 2 h
Outline: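 CHO-K1 cells stably expressing nuclear-localized β-gal enzyme acceptor and GR fused C-terminally to the enzyme donor fragment; ligand-driven nuclear translocation restores β-gal by complementation. Compounds titrated up to 46 uM final, 2 h at 37 °C; luminescence read.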

[4] = target: 3',5'-cyclic-AMP phosphodiesterase 4B (Homo sapiens) (UniProt Q07343); experiment: qHTS Assay for Inhibitors of PDE-IV (AID 607; active = well fitted activation curve with a large enough effect in the main read-out, with a control signal flat, not every such curve was filed as active; note: % of control where 0% means no effect); conditions: HEK293 ACTOne CNG channel cells, membrane potential fluorescence; series mostly up to 22.9 µM
Outline: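 HEK293 ACTOne cells with CNG channel (1000/well), endogenous PDE4; membrane potential dye, compounds up to 22.9 uM final. Fluorescence Ex 535/Em 590; RO 20-1724 (100 uM final) as reference.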

[5] = Cell Viability - HUV-EC-C (AID 542); conditions: HUV-EC-C endothelial cell viability, qHTS; series mostly up to 92.2 µM; note: nearly all actives have a fitted effect of over 35% in size; note: potency is the fitted concentration of half-maximal effect; for activity change, negative = cytotoxicity: % is set by controls: 0 for no effect and ±100 for the full control effect
Outline: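 HUV-EC-C normal human vascular endothelial cells, 1000 cells/well, pre-incubated 5 hr at 37 °C, then exposed to compounds for 40 hr at 37 °C in complete medium. Viability measured as intracellular ATP by CellTiter-Glo luminescence; AC50 from Hill fits.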

[6] = Cell Viability - H-4-II-E (AID 543); conditions: H-4-II-E rat hepatoma viability; series mostly up to 92.2 µM; note: nearly all actives have a fitted effect of over 35% in size; note: potency is the fitted concentration of half-maximal effect
Outline: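 Rat hepatoma H-4-II-E cells (1500/well) were plated, incubated 5 hr at 37 °C, then exposed to compounds for 40 hr at 37 °C. Cellular ATP was read by CellTiter-Glo luminescence; AC50 came from Hill-equation fits of concentration-response data.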

[7] = Cell Viability - SH-SY5Y (AID 544); conditions: SH-SY5Y neuroblastoma cell viability; viability change, negative = cytotoxic: at 92.2 µM (top of the series); note: nearly all actives have a fitted effect of over 55% in size; note: potency is the fitted concentration of half-maximal effect;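 for viability change, negative = cytotoxic: 0% = DMSO alone and -100% = 100 µM tamoxifen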
Outline: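 Human neuroblastoma SH-SY5Y cells (1500/well) in complete medium were exposed to compounds for 40 hr at 37 °C; intracellular ATP was then quantified by CellTiter-Glo luminescence after 20 min at room temperature. AC50 came from Hill-equation concentration-response fits.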

[8] = Cell Viability - Renal Proximal Tubule (AID 545); conditions: renal proximal tubule cells viability, primary cells of rat origin; activity change, negative = cytotoxicity: at 91.7 µM (top of the series); note: nearly all actives have a fitted effect of over 40% in size; note: potency is the fitted concentration of half-maximal effect;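 for activity change, negative = cytotoxicity: 0% = DMSO only and -100% = 100 µM tamoxifen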
Outline: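 In this qHTS format, normal rat kidney-derived proximal tubule cells in complete culture medium receive compound titrations, then sit 40 hours at 37 °C before luciferase-based ATP quantitation; potency is reported as AC50 from concentration-response curves.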

[9] = Cell Viability - Mesenchymal (AID 546); conditions: mesenchymal cells viability, qHTS; activity change, negative = cytotoxicity: at 91.7 µM (top of the series);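 note: cells exposed to compound for 40 hours before reading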; note: potency is the fitted concentration of half-maximal effect;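 for activity change, negative = cytotoxicity: 0% = DMSO only and -100% = 100 µM tamoxifen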
Outline: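 Normal human renal glomerulus-derived kidney mesenchymal cells, 1000 per well in complete medium, were treated with compounds for 40 hr at 37 °C. Viability was read as intracellular ATP by CellTiter-Glo luminescence; AC50 values came from Hill-equation fits of qHTS concentration-response data.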

[10] = Cell Viability - NIH 3T3 (AID 541); conditions: NIH 3T3 cell viability, qHTS; activity change, negative = cytotoxicity: at 92.2 µM (top of the series);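 note: plate controls were DMSO alone for no effect and tamoxifen positive control for full effect; nearly all actives have a fitted effect of over 25% in size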
Outline: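 NIH 3T3 mouse embryo fibroblasts (1000 cells/well) were plated in complete medium and treated with compound for 40 hr at 37 °C. Viability was read as intracellular ATP by CellTiter-Glo luminescence; AC50 values came from Hill-equation fits of concentration-response data.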

Glucocorticoid receptor (Homo sapiens), sequence (P04150 whole entry, looked up, the tested form may be a part): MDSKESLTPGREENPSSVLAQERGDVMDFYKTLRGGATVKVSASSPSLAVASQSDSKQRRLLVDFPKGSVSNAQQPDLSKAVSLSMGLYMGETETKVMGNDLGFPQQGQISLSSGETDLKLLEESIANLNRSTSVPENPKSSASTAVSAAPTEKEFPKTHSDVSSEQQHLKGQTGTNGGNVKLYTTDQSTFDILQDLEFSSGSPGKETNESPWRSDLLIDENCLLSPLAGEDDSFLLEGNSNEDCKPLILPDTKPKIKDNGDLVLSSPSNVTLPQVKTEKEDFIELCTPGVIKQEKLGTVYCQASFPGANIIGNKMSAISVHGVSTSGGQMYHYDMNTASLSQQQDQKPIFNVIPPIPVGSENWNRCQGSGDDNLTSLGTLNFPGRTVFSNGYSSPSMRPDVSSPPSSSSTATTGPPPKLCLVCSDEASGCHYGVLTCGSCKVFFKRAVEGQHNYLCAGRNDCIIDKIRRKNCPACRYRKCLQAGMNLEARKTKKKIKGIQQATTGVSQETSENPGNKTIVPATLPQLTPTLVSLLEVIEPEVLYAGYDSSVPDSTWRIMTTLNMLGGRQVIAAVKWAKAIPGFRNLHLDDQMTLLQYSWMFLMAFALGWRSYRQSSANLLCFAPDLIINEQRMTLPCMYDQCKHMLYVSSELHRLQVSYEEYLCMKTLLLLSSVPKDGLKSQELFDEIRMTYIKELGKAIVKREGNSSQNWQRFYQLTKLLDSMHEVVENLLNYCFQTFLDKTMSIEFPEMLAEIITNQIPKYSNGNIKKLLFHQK
3',5'-cyclic-AMP phosphodiesterase 4B (Homo sapiens), sequence (Q07343 whole entry, looked up): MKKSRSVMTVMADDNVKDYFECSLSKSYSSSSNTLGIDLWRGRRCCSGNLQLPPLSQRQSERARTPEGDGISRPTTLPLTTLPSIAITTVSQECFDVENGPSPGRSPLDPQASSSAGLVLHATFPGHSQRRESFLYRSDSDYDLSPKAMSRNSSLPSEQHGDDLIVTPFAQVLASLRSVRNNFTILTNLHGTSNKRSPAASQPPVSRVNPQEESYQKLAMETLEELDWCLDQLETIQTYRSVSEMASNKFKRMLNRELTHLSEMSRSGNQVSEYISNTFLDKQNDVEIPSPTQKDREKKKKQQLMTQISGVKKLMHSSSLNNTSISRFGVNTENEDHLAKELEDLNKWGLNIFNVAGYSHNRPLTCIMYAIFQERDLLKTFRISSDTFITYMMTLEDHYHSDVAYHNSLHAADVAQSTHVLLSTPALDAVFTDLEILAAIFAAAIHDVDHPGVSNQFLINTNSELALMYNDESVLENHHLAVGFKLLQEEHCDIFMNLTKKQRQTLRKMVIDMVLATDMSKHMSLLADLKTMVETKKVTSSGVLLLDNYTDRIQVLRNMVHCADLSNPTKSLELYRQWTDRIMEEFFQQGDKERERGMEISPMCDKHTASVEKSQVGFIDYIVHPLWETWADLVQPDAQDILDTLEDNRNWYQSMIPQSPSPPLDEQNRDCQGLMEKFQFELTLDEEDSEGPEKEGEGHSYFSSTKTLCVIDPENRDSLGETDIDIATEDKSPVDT

CC1(C)O[C@@H]2C[C@H]3[C@@H]4CCC5=CC(=O)C=C[C@]5(C)[C@@]4(F)[C@@H](O)C[C@]3(C)[C@]2(C(=O)CO)O1
active: Potency [2] 0.00313 µM
inactive: outcome [1]

COc1ccccc1N1CCN(CCN2C(=O)CC3(CCCC3)CC2=O)CC1
inactive: outcome [1] | Potency [2] > 46 µM | Potency [3] > 46 µM | outcome [4]

CN(C(=O)C(Cl)Cl)c1ccc(OC(=O)c2ccco2)cc1
inactive: outcome [1] | Potency [2] > 20.6 µM | Potency [3] > 20.6 µM | outcome [4]

CN1CCCN(C(c2ccccc2)c2ccc(Cl)cc2)CC1 (stereo unspecified)
active: Potency [2] 6.11 µM
inactive: outcome [1]

O=C(O)/C=C(\CC(=O)O)C(=O)O
inactive: outcome [1] | outcome [4]

CCN(CC)CCOc1ccc(/C(=C(\Cl)c2ccccc2)c2ccccc2)cc1
inactive: outcome [1] | Potency [2] > 20.6 µM | Potency [3] > 20.6 µM

CC1(C)O[C@@H]2C[C@H]3[C@@H]4C[C@H](F)C5=CC(=O)C=C[C@]5(C)[C@@]4(F)[C@@H](O)C[C@]3(C)[C@]2(C(=O)CO)O1
inactive: outcome [1]
active: Potency [2] 0.000728 µM

O=C1NC(c2cccc([N+](=O)[O-])c2)=CCN1c1ccccc1O
inactive: outcome [1] | Potency [2] > 46 µM | Potency [3] > 46 µM | outcome [4]

Cn1cnc2c(NCc3ccccc3)nc(NCCO)nc21
inactive: outcome [1] | Potency [2] > 46 µM | Potency [3] > 46 µM | outcome [4]

C[C@]12CCC(=O)C=C1CC[C@@H]1[C@@H]2[C@@H](O)C[C@@]2(C)[C@H]1CC[C@]2(O)C(=O)COC(=O)CCC(=O)O
active: Potency [2] 44.2 nM and 599 nM
inactive: outcome [1]

CCCC(=O)O[C@]1(C(=O)CCl)[C@@H](C)C[C@H]2[C@@H]3CCC4=CC(=O)C=C[C@]4(C)[C@@]3(F)C(=O)C[C@@]21C
active: Potency [2] < 5.9e-06 µM
inactive: outcome [1]

C[C@H]1C[C@@H]2[C@H]([C@@H](O)C[C@@]3(C)[C@H]2CC[C@]3(O)C(=O)CO)[C@@]2(C)C=CC(=O)C=C12
inactive: outcome [1]

O=C(O)c1ccccc1S
inactive: outcome [1] | Potency [2] > 20.6 µM

O=C(Oc1ccccc1)c1ccccc1O
inactive: Potency [5] | Potency [6] | Potency [7] | Potency [8] | Potency [9]

Nc1c[n+](N2CCOCC2)no1
inactive: Potency [2] > 46 µM | Potency [3] > 46 µM | outcome [4]

CC(C)C(C)(C)C(C)(C)C(C)(C)S
inactive: activity change, negative = cytotoxicity [10] -18.6% | Potency [5] | Potency [6] | Potency [7] | Potency [8] | Potency [9]

Clc1ccc2c(c1)N=C(N1CCNCC1)c1ccccc1N2
inactive: Potency [2] > 46 µM | Potency [3] > 46 µM | outcome [4]

C1=CC2C3C=CC(C3)C2C1 (stereo unspecified)
inactive: Potency [5] | Potency [6] | Potency [7] | Potency [8] | Potency [9]

CCCC(=O)c1cc(O)c(O)cc1O
inactive: Potency [5] | Potency [6] | Potency [8]
active: viability change, negative = cytotoxic [7] -93.1%

Nc1ccc(O)cc1
active: activity change, negative = cytotoxicity [10] -133% | Potency [5] 31.6 µM | Potency [6] 39.8 µM | Potency [7] 25.1 µM | Potency [8] 25.1 µM | Potency [9] 31.6 µM

CC(C)N(CCC(=O)c1ccc2ccccc2c1)Cc1ccccc1
inactive: Potency [2] > 46 µM | Potency [3] > 46 µM | outcome [4]

O=C(c1ccccc1)c1ccccc1
inactive: activity change, negative = cytotoxicity [10] -23.6% | Potency [5] | Potency [6] | Potency [7] | Potency [8] | Potency [9]

O=C(NO)c1ccccc1
inactive: Potency [5] | Potency [6] | Potency [7] | Potency [8] | Potency [9]

Brc1ccccc1-c1ccccc1
inactive: activity change, negative = cytotoxicity [10] 3.13% | Potency [5] | Potency [6] | Potency [7] | Potency [8] | Potency [9]

OCc1c[nH]c2ccccc12
inactive: activity change, negative = cytotoxicity [10] 0.242% | Potency [5] | Potency [6] | Potency [7] | Potency [9]

Nc1c2ccccc2nc2ccccc12
active: activity change, negative = cytotoxicity [10] -137% | Potency [5] 15.8 µM | Potency [6] 15.8 µM | Potency [7] 7.94 µM | Potency [8] 31.6 µM

CN(C)c1cc2c(Nc3ccc4c(cnn4Cc4ccccc4)c3)ncnc2cn1
inactive: Potency [2] > 46 µM | Potency [3] > 46 µM | outcome [4]

Cc1cc(C(C)(C)C)c(O)c(C(C)(C)C)c1
inactive: activity change, negative = cytotoxicity [10] 2.09% | Potency [5] | Potency [6] | Potency [7] | Potency [8] | Potency [9]

Cc1ccc(O)cc1
inactive: activity change, negative = cytotoxicity [10] -11.4% | Potency [5] | Potency [6] | Potency [7] | Potency [8] | Potency [9]

COc1cc(C=O)ccc1O
inactive: activity change, negative = cytotoxicity [10] -22.1% | Potency [5] | Potency [6] | Potency [7] | Potency [8] | Potency [9]

CC(C)(C)c1ccc(O)c(O)c1
active: activity change, negative = cytotoxicity [10] -146% | Potency [7] 12.6 µM | activity change, negative = cytotoxicity [8] -98.1% | activity change, negative = cytotoxicity [9] -100%
